# HTT ATP protect – qHTS Multiplex Assay to Identify Dual Action Probes in a Cell Model of Huntington: Cytoprotection (ATP). PC12 HTT-Q103 induced, cytoprotection, ATP luminescence, 40 h. Potency, µM (top dose mostly 56.4 µM), inactives show cytoprotection (ATP increase), hits mostly activators. 230,000 compounds, 0.14% hits. AID 1471, 2008; active = well fitted curve in the direction sought with a large enough effect; inconclusive = small, poorly fitted or top-dose-only effect, or another doubt; inactive = no such curve, though single readings can be large; an effect the other way counts as inactive or inconclusive; also: % of control where 0% means no effect; nearly all actives have a fitted effect of over 45% in size
#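 PC12 cells with ecdysone-inducible HTT exon 1 Q103-GFP, induced with 100 nM tebufenozide and co-treated with library compounds in a dose series (1536-well, 1500 cells/well). Cytoprotection read as ATP content by ATPlite luminescence.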
# HTT aggregate – qHTS Multiplex Assay to Identify Dual Action Probes in a Cell Model of Huntington: Aggregate Formation (GFP). PC12 HttQ103-GFP aggregates, Acumen cytometry, 40 h. Potency, µM (top dose mostly 46.1 µM), inactives show at the top dose activity change, negative = inhibition, actives largely listed as inhibitors. 220,000 compounds, 1.1% hits. AID 1688, 2009; active = well fitted curve in the direction sought with a large enough effect; inconclusive = small, poorly fitted or top-dose-only effect, or another doubt; inactive = no such curve, though single readings can be large; an effect the other way counts as inactive or inconclusive; also: % is scaled to controls: 0 for no effect and ±100 for the full control effect; nearly all actives have a fitted effect of over 60% in size
#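 Huntingtin Q103 exon 1–GFP aggregates in induced PC12 cells (100 nM tebufenozide) were quantified by cytometry from lysates, with compounds dosed in titration.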
# LMNA splice mod – qHTS Assay for Modulators of Lamin A Splicing | HeLa LMNA splicing GFP/RFP minigene ratio, 48 h | Potency, µM (top dose mostly 46.1 µM), without a hit: at the top dose ratio change, negative = inhibition, most hits filed as inhibitors | 200,000 compounds, 0.01% hits | AID 1487, 2009; active = well fitted inhibition curve with a large enough effect in the signal ratio, with a control signal flat, not every such curve was filed as active; inconclusive = small, poorly fitted or top-dose-only effect, or effect the other way, or a change in a side signal; the % refers to the signal ratio; also: % is scaled to controls: 0 for no effect and ±100 for the full control effect
#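 S3 HeLa stable clones carrying a lamin A-EGFP splicing minigene plus DsRed2 were seeded at 600 cells/well in Opti-MEM with 2% FBS, pin-dosed and incubated 48 h at 37°C. Acumen cytometry (488 nm) gave the GFP/RFP total-intensity ratio.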
# JMJD2E inh – qHTS Assay for Inhibitors of Human Jumonji Domain Containing 2E (JMJD2E); Lysine-specific demethylase 4E (Homo sapiens), B2RXH2; JMJD2E catalytic domain, FDH-coupled NADH fluorescence (FDH is formaldehyde dehydrogenase); Potency, µM (highest dose often 57.1 µM), for inactives: at the top dose activity change, negative = inhibition, actives largely listed as inhibitors; 230,000 compounds, 1.6% hits; AID 2147, 2009;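 also: 0% = wells with enzyme and -100% = buffer wells without enzyme; nearly all actives have a fitted effect of over 50% in size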
# Target sequence (B2RXH2 1-337 limits assumed): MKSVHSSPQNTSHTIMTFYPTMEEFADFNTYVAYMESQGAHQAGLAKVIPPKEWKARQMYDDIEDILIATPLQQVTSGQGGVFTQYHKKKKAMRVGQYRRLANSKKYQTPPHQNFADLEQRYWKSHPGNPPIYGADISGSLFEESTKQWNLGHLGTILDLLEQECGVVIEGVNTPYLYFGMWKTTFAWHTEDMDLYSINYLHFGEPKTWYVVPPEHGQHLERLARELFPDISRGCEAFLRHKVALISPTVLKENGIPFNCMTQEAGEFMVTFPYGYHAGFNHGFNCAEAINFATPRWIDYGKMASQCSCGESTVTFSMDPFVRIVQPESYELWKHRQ
# ALDH1A1 inh – qHTS Assay for Inhibitors of Aldehyde Dehydrogenase 1 (ALDH1A1). 220,000 compounds, 7.3% hits. Purified ALDH1A1, NADH fluorescence, propionaldehyde substrate. Potency, µM (highest dose often 75.3 µM), for the others: at the highest dose activity, negative = inhibition, actives largely listed as inhibitors. AID 1030, 2008;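 also: plate controls were no enzyme wells and a reference inhibitor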
# HPGD block – qHTS Assay for Inhibitors of HPGD (15-Hydroxyprostaglandin Dehydrogenase). 15-hydroxyprostaglandin dehydrogenase [NAD(+)] (Homo sapiens), P15428. purified HPGD, NADH fluorescence kinetic, PGE2 substrate. Potency, µM, inactives show at the top dose activity change, negative = inhibition, hits mostly inhibitors. 150,000 compounds, 4.3% hits; also: % is scaled to controls: 0 for no effect and ±100 for the full control effect
# Target sequence (P15428 whole entry, looked up): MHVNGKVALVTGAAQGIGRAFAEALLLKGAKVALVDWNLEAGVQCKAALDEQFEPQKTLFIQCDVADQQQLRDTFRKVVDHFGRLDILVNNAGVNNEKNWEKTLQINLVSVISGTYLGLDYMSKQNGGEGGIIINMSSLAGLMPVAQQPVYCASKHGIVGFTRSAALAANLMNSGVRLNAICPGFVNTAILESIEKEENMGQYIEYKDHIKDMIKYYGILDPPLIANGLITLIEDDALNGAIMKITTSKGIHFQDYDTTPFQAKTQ
#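 20 nM HPGD preincubated 15 min at room temperature with compound in 50 mM Tris-HCl pH 8, 0.01% Tween 20. Started with 1 mM NAD+ and 30 uM prostaglandin E2; NADH fluorescence (360/450 nm) read 5 times over 30-s intervals, last minus first.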
# The depositor's hits bear a star; ? = inconclusive; / = no result given; ! = a repeat was not active; [ ] = remark or other dose. Sampled rows, rich in hits. Any-hit rate of the full collection: about 9.2%. Unless noted, calls follow the shape of the dose curve; as a rule, active = well fitted inhibition curve with a large enough effect (not every such curve was filed as active); inconclusive = small, poorly fitted or top-dose-only effect, or another doubt; inactive = no such curve, though single readings can be large or run the other way. Potency is read from the fitted curve at half-maximal effect.
SMILES,HTT ATP protect,HTT aggregate,LMNA splice mod,JMJD2E inh,ALDH1A1 inh,HPGD block
C1COC1,-45%,/,/,/,9%,-6%
CN(/N=C\c1ccccc1O)c1ccc2ccccc2n1,-6%[10 µM],/,/,/,5%[13.5 µM],-4%
Cc1ccc(C(=O)NC(=S)Nc2ccc(NC(=O)c3cccs3)cc2)cc1[N+](=O)[O-],9%[10 µM],7%,-2%,5%,13µM*,-13%
O=C(c1ccc(C#CC2(O)CCCCC2)cc1)N1CCN(Cc2ccccc2)CC1,-55%[10 µM],?,?,9%,-13%,-5%
CCN(CC)C(=O)CSc1nc2ncc(Cl)cc2[nH]1,-12%[0.074 µM],-13%,13%,-3%,?,13µM*
CCOc1ccc(OCC)c(NS(=O)(=O)c2ccc3c(c2)n(C)c(=O)c(=O)n3C)c1,-8%[1.9 µM],-2%,?,-1%,-4%,-12%
C=CCn1c(C)cc(C(=O)COC(=O)c2ccc3c(c2)NC(=O)CS3)c1C,0%[10 µM],5%,3%,-13%,?,22µM*
Cn1c(=O)c(-c2ccc(F)c(F)c2)nc2cncnc21,?,/,7%,/,?,/
COc1ccc(C2C=C(C34CC5CC(CC(C5)C3)C4)NC(=S)N2)cc1 (configuration not stated),?,-16%,?,?,4µM*,0%
Cc1ccc(CN(C(=O)c2csnn2)C(C(=O)NC2CCCC2)c2ccc(C)o2)cc1 (configuration not stated),-15%[10 µM],3%,-13%,2%,14µM*,-17%
CCOC(=O)c1sc2nc3c(cc2c1N)C(=O)CC(C)(C)C3,/,-20%,-7%,4%,0.5µM*,-9%
C[C@@H](C(=O)O)c1ccc(C[C@@H]2CCCC2=O)cc1,14%[1.9 µM],/,/,/,/,/
Cc1cccc(N2C(=O)N(Cc3ccc(C(C)(C)C)cc3)c3ccccc3S2(=O)=O)c1,/,/,-16%[46 µM],/,/,/
COc1ccccc1NS(=O)(=O)c1cc(NC(=S)NCCN2CCOCC2)ccc1N1CCOCC1,-42%[10 µM],?,-10%,-19%,25µM*,18µM*
CC(C)Oc1ccccc1/C=N/NC(=O)c1ccc(F)cc1,2%[10 µM],-4%,1%,3%,?,-26%
O=c1[nH]c(/C(=N\O)c2ccccc2)no1,15%,-9%,14%,9%,24µM*,?
COc1ccc(CNC(=O)Cn2c(=O)n3nc(-c4ccc(OC)cc4)nc3c3ccccc32)cc1,/,/,13%[46 µM],/,/,/
C=CCNC(=O)c1ccccc1NC(=O)C1COc2ccccc2O1 (configuration not stated),-65%[10 µM],3.5µM*,?,12%,0%,/
Cc1c(CN2CCC(CO)(CCOc3ccccc3)CC2)c(=O)n(-c2ccccc2)n1C,13%[10 µM],-17%[9.22 µM],/,-20%,9%,/
Cc1cc(/C=C2\SC(=S)N(C)C2=O)c(C)n1-c1cccc(O)c1,19%[10 µM],4%[9.22 µM],/,-18%,/,/
CC/C=C\C/C=C\C/C=C\C/C=C\C/C=C\C/C=C\CCC(=O)NCC(=O)O,-26%,/,/,-1%,?,-12%
CNC(=S)NNc1ccccc1[N+](=O)[O-],-42%,-9%,/,5%,14µM*,/
Cc1ccc(S(=O)(=O)Nc2ccc3c(c2)CCC3)cc1,-14%[10 µM],11%,?,-6%,11µM*,-18%
S=C(Nc1ccc2c(c1)OCO2)NC1CCN(Cc2ccccc2)CC1,5%,-3%,7%,-5%,13µM*,-2%
O=C(CSCc1c(Cl)cccc1Cl)Nc1nccs1,0%,6%,18%,2%,-7%,20µM*
SMILES,HTT ATP protect,HTT aggregate,LMNA splice mod,JMJD2E inh,ALDH1A1 inh,HPGD block
O=C(/C=C/c1ccc(Cl)cc1Cl)N(Cc1ccccc1)C1CCS(=O)(=O)C1 (configuration not stated),31%[10 µM],26%,8%,-4%,2.2µM*,-1%
CNC1C(O)C(OC2C(N)CC(N)C(OC3OC(CN)=CCC3N)C2O)OCC1(C)O (configuration not stated),-5%,3%,/,/,/,/
Cc1ccc(-n2nnnc2SCC(=O)Nc2ccccc2N2CCCCC2)cc1C,-14%[10 µM],-4%,?,-4%,-5%,-13%
CC(C)CN(C[C@@H](OP(=O)(O)O)[C@H](Cc1ccccc1)NC(=O)O[C@@H]1CCOC1)S(=O)(=O)c1ccc(N)cc1,11%,18%,/,/,/,/
O=C(CCl)NCCCCCCCCCNC(=O)CCl,8%[10 µM],3%[9.22 µM],-1%,6%,0.18µM*,-10%
COc1cc(C(=O)Oc2ccccc2/C=N/NC(=O)c2ccc(Cl)cc2)cc(OC)c1OC,-88%[10 µM],2.8µM*,?,6%,-4%,-17%
CC1CCCC(NC(=O)CSc2nnc(N)s2)C1C (configuration not stated),16%,10%,7%,0%,?,28µM*
Cc1ccc(C(=O)c2coc3cc([N+](=O)[O-])c(O)c([N+](=O)[O-])c23)cc1,6%[1.9 µM],2%,?,-2%,?,14µM*
Fc1ccc(CN2CCCN(Cc3nc(-c4ccc5c(c4)OCO5)no3)CC2)cc1,43%[10 µM],15%[9.22 µM],-1%[46 µM],-8%,0%,/
O=C(CC1N=C2c3ccccc3N=C(SCc3ccccc3F)N2C1=O)NCc1cccs1 (configuration not stated),/,/,3%[46 µM],/,/,/
COc1ccc(-c2nn(-c3ccccc3)cc2/C=C(\C#N)S(=O)(=O)c2ccccc2)cc1OC,6%[10 µM],-4%,-1%,17%,8.9µM*,-22%
O=C(N/N=C/c1ccccc1OC(=O)c1ccc2c(c1)OCO2)c1cccc(F)c1,-88%[10 µM],2.5µM*,?,1%,1%,-2%
CCOC(=O)C(NC(C)=O)(NS(=O)(=O)c1ccccc1)C(F)(F)F (configuration not stated),-17%,3.2µM*,3%,7%,5%,-1%
N/C(CC(=O)Nc1cc(C(F)(F)F)ccc1Cl)=N\O,-3%[10 µM],-13%[9.22 µM],/,-4%,28µM*!,-4%
CC[C@@H]1[C@H]2CCCCN3[C@@H]2[C@@H](C[C@H]3[C@@H]2C[C@H](C)C(=O)O2)[C@@H]2[C@H]1OC(=O)[C@H]2C,-12%,/,/,/,/,/
O=C(CCc1nc(-c2ccc(Cl)cc2)no1)NCC1CCCO1 (configuration not stated),0%,-4%[9.22 µM],?,8%,35µM*,/
Cc1ncc(CSc2ccccc2N)c(CO)c1O,2%[10 µM],/,/,/,1%[13.5 µM],-13%
CCOC(=O)C1(Cc2ccc(OC)cc2)CCN(S(C)(=O)=O)CC1,6%[10 µM],1%[9.22 µM],/,-4%,18%,/
Cc1ccccc1CS(=O)(=O)c1nnc([C@H](Cc2ccccc2)NC(=O)OC(C)(C)C)o1,-131%,?,?,8%,14µM*,7.1µM*

# Bioassay records (PubChem)
